The whole screen tested about 320,000 compounds, of which about 9,100 (2.8%) were called active. A call without a number means that no potency is given here. Inconclusive results (about 3%) are left out. This is one part of a sample in which actives are shown more often than they occur. The call rests on the fitted dose curve; in most records, active means well fitted activation curve with a large enough effect; inconclusive means small, poorly fitted or top-dose-only effect; inactive means no such curve, though single readings can be large or run the other way.
Potency means the concentration at half of the fitted maximal effect.

The nature of the test: qHTS Assay for Rab9 Promoter Activators. Further: nearly all actives have a fitted effect of over 60% in size. The conditions noted are these: Huh7 Rab9 promoter-luciferase reporter, luminescence, 24 h; series mostly up to 9.22 µM. An outline of the steps: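 Cell-based reporter: Huh7 stable for Rab9 promoter-driven luciferase, plated in reduced-serum medium with 10% FBS at 1500 cells/well, compound-treated 24 h at 37 °C, luminescence read after 10 min reagent.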
As to `Cc1cc(C)cc(NC(=O)NC2CCN(CC(=O)Nc3cccc(Cl)c3C)CC2)c1`, the Potency entry is “inactive”.

On to `CCC(C)N(C(=O)CSc1nnnn1-c1ccccc1OC)C1CCS(=O)(=O)C1` (stereo not drawn), for which the Potency result is “inactive”.

Turning to `O=C(/C=C\c1ccc2c(c1)OCO2)NC1(C(=O)Nc2ccc3c(c2)OCCO3)CCCCC1`, the Potency entry was “inactive”.

With `O=C(Nc1cc2ccccc2oc1=O)C1CCCCC1`, the Potency is 0.562 µM (active).

With `O=C(NCCC1=CCCCC1)C1CCN(Cc2cnn(-c3ccccc3)c2-n2cccc2)CC1`, the Potency result was “inactive”.

As to `Cc1ccc(-c2nnc(-n3nnc4ccccc43)c3ccccc23)cc1`, the Potency result is “inactive”.

For `CSc1ccccc1-c1nnc(-c2ccc(Cl)cc2)o1`, the Potency was 3.98 µM (active).

As for `Clc1ccc(-c2nnc(SCc3nc4ccccc4s3)o2)cc1`, the Potency entry was “inactive”.

As to `CCOc1ncccc1C(=O)OCC(=O)Nc1cccc(S(=O)(=O)N2CCCCCC2)c1`, the Potency entry is “inactive”.

For `COc1cccc(C(=O)OCC(=O)c2[nH]c(C)c(C(C)=O)c2C)c1`, the Potency result is “inactive”.

Consider `Cc1ccc(C(=O)NCC(c2cccs2)N(C)C)cc1S(=O)(=O)N1CCOCC1` (stereo not drawn), for which the Potency result was “inactive”.

Consider `CCN(CC)S(=O)(=O)c1cc(C(=O)Nc2ccccn2)ccc1C`, for which the Potency is 1.78 µM (active).

In the case of `COc1cccc(-c2noc(C3CCCN(C(=O)c4ccc(F)cc4)C3)n2)c1` (stereo not drawn), the Potency entry was “inactive”.

Take `O=C(c1cc(-c2ccc(O)cc2)on1)N1CCCc2ccccc21`: the Potency entry is “inactive”.

On to `COc1ccc(OC)c(/C=C/C(=O)OCC(=O)Nc2ccc3c(c2)OCCO3)c1`, for which the Potency entry was “inactive”.

Turning to `Cc1cccc(C)c1NC(=O)CNC(=O)c1ccc2c(c1)OCCO2`, the Potency entry is “inactive”.

Regarding `O=C(COC(=O)CCCN1C(=O)c2cccc3cccc(c23)C1=O)NC1CCS(=O)(=O)C1` (stereo not drawn), the Potency result was “inactive”.

In the case of `O=S(=O)(NCCc1ccccn1)c1cc(Cl)cc(Cl)c1O`, the Potency entry is “inactive”.

For `Cc1ccc(C(=O)NNC(=O)c2ccc3c(c2)OCCO3)cc1`, the Potency was 3.98 µM (active).

Consider `CC(C)(C)OC(=O)NCCCCCNC(=O)c1nc[nH]c1C(=O)NCc1ccccc1`, for which the Potency entry was “inactive”.

`O=C(Nc1nnc(C2CC2)s1)c1ccccn1`: the Potency was 0.447 µM (active).

In the case of `Cc1ccc(Nc2nc(-c3ccc(O)cc3O)cs2)nc1`, the Potency is 1.41 µM (active).

Take `O=C(CN1CCCCC1)Nc1ccccc1C(=O)NC1CC1`: the Potency entry is “inactive”.

Turning to `CC(OC(=O)Cc1ccc(F)cc1)C(=O)N1CCc2ccccc21` (stereo not drawn), the Potency result is “inactive”.

`O=C(CN1CCc2cc3c(cc2C1)OCCCO3)Nc1ccccc1`: the Potency result is “inactive”.

In the case of `CC(C)c1ccc(S(=O)(=O)N2CCN(C(C)C(=O)NC3CCCC3)CC2)cc1` (stereo not drawn), the Potency result is “inactive”.

As to `O=C(c1ccc(F)cc1)n1c(=S)nc2ccccn21`, the Potency was 0.891 µM (active).

Take `CCC(=O)Nc1ccc(-c2ccc(N3CCCCC3)nn2)cc1`: the Potency was 1.58 µM (active).

Turning to `Cc1ccc(C(=O)Nc2cccc3ncccc23)cc1[N+](=O)[O-]`, the Potency entry was “inactive”.

Regarding `CCN(CC)S(=O)(=O)c1ccc2[nH]c(=O)cc(C(=O)N(C)C3CCS(=O)(=O)C3)c2c1` (stereo not drawn), the Potency result was “inactive”.

As for `Cc1ccc(F)cc1NC(=O)c1ccc2c(c1)OCO2`, the Potency result was “inactive”.

Regarding `CNS(=O)(=O)c1ccc(C(=O)NCC(=O)NCCc2ccc3c(c2)OCCO3)cc1`, the Potency entry was “inactive”.

With `COc1ccc(OC)c(/C=N/NC(=O)c2ccc[n+](CC(=O)c3ccccc3)c2)c1`, the Potency result was “inactive”.

For `COc1cc(NC(=O)c2ccc3c(c2)OCO3)ccc1NC(=O)c1cccs1`, the Potency entry is “inactive”.

Turning to `Nc1c(-c2cccc(Cl)c2)cnn1-c1cccc([N+](=O)[O-])c1`, the Potency result is “inactive”.

As to `Cc1ccc(S(=O)(=O)N2CCN(C(=O)COC(=O)c3c(C)noc3C)CC2)c(C)c1`, the Potency entry was “inactive”.

As to `O=C(c1cc(-c2ccc(O)cc2)on1)N1CCOCC1`, the Potency is 1.12 µM (active).

Take `CN1CCN(C(=O)c2cnn(-c3ccccc3)c2NC(=O)c2ccc([N+](=O)[O-])cc2)CC1`: the Potency entry is “inactive”.

On to `Cc1cccc(OCCC(=O)OCc2csc(CC(=O)Nc3ccccc3C)n2)c1`, for which the Potency entry was “inactive”.

Turning to `O=C(N/N=C/c1ccc([N+](=O)[O-])cc1)C(=O)N1CCCC1`, the Potency entry is “inactive”.

For the compound `COc1ccc(C(=O)N2CCN(c3ncccn3)CC2)cc1S(=O)(=O)N1CCOCC1`, the Potency entry was “inactive”.

Regarding `O=C(Nc1ccc2c(c1)OCO2)c1ccc(N2C(=O)c3ccccc3C2=O)cc1`, the Potency result is “inactive”.

Regarding `Cc1cc(N2CCOCC2)nc(-c2ccc(Br)cc2)n1`, the Potency entry is “inactive”.

For the compound `CC1CC(C)CN(C(=O)COC(=O)c2ccc3ncsc3c2)C1` (stereo not drawn), the Potency entry was “inactive”.

Consider `Cc1noc(C)c1C(=O)Nc1ccccn1`, for which the Potency entry is “inactive”.

On to `COc1ccc2c(c1)c(C(=O)N/N=C/c1cccs1)c(C)n2C`, for which the Potency entry is “inactive”.

In the case of `COC(=O)C1CCN(C(=O)c2cc(=O)[nH]c3ccccc23)CC1`, the Potency result was “inactive”.

On to `C=CCN1C(=O)c2ccc(C(=O)N3CCC(C(=O)OCC)CC3)cc2C1=O`, for which the Potency result is “inactive”.

For the compound `CN1CCC(N(C)S(=O)(=O)c2ccc(NC(=O)c3cccc(C#N)c3)cc2)CC1`, the Potency entry is “inactive”.

As to `Cc1ccc(S(=O)(=O)NCC(=O)Nc2ccc3c(c2)OCCO3)cc1`, the Potency result is “inactive”.

As to `Cc1cc(N)n2nc(-c3ccc(C(C)(C)C)cc3)cc2n1`, the Potency is 2.51 µM (active).

Turning to `CN(CCOc1ccccc1)C(=O)c1cc(COc2c(F)cccc2F)on1`, the Potency entry was “inactive”.

For the compound `COc1ccc(CCNC(=O)CSc2nnc(CNC(=O)c3cccs3)o2)cc1OC`, the Potency entry was “inactive”.

For the compound `CC1CCN(C(=O)COC(=O)c2cc(=O)[nH]c3ccccc23)CC1`, the Potency was 2.51 µM (active).

On to `Cn1c(NC(=O)c2ccc3c(c2)OCO3)cc(=O)n(C)c1=O`, for which the Potency entry was “inactive”.

Turning to `CN(CC(=O)Nc1ccc(Cl)cc1)C(=O)c1ccc(COc2ccccc2)cc1`, the Potency entry was “inactive”.

Turning to `CCN(CC)S(=O)(=O)c1ccc(N2CCOCC2)c(NC(=O)C(C)Oc2ccc(F)cc2)c1` (stereo not drawn), the Potency result was “inactive”.

As for `Cc1ccc(C(=O)NNC2=Nc3cc([N+](=O)[O-])ccc3OC2)cc1`, the Potency entry is “inactive”.

Consider `CCn1c(SCC(=O)Nc2ccc3c(c2)OCCO3)nnc1-c1ccncc1`, for which the Potency entry was “inactive”.

With `O=C(CSc1nc2ccccc2c(=O)n1-c1ccc(F)cc1)NC1CC1`, the Potency result was “inactive”.

For the compound `O=C(NNC(=O)c1ccc(-n2cncn2)c([N+](=O)[O-])c1)c1ccccc1`, the Potency result was “inactive”.

As to `CCN1CCC(=NNC(=O)c2ccc(C)c([N+](=O)[O-])c2)CC1`, the Potency entry was “inactive”.

Take `O=C(NCC#CCSc1nnc(-c2cccc3ccccc23)o1)c1cccs1`: the Potency result was “inactive”.

`Cc1occc1-c1nnc(SCC(=O)NC2CCCCC2)o1`: the Potency entry was “inactive”.

Regarding `Clc1ccc(-c2cc(-c3ccccn3)on2)c(Cl)c1`, the Potency was 0.1 µM (active).

Regarding `COC(=O)c1sc(NC(=O)COC(=O)C2CCC2)c(C(=O)OC)c1C`, the Potency entry is “inactive”.

Consider `Cc1ccsc1C(=O)NC1CCCCC1C` (stereo not drawn), for which the Potency entry was “inactive”.

Take `C=CCNc1cnn(-c2ccc(C)cc2)c(=O)c1Cl`: the Potency was 3.55 µM (active).
